# Legend:
# Test in all cases: pooled miR-30 sensor sort-seq; sequence = guide strand
# Conditions in all cases: shRNA
# ANGPTL1 = molecular target: ANGPTL1
# ANGPTL3 = molecular target: ANGPTL3
# ANG = molecular target: ANG
# ANAPC5 = molecular target: ANAPC5
# ANKRD53 = molecular target: ANKRD53
# ANKRD23 = molecular target: ANKRD23
# ANKRD22 = molecular target: ANKRD22
# ANKRD40 = molecular target: ANKRD40
# AP3B1 = molecular target: AP3B1
# APOBEC3A = molecular target: APOBEC3A
# ARHGAP30 = molecular target: ARHGAP30
# ARPC4 = molecular target: ARPC4
# ASCC1 = molecular target: ASCC1
# ASB15 = molecular target: ASB15
# ASCL1 = molecular target: ASCL1
# ASPRV1 = molecular target: ASPRV1
# ATP10B = molecular target: ATP10B
# ATP6V0A4 = molecular target: ATP6V0A4
# AVPR1B = molecular target: AVPR1B
# BBC3 = molecular target: BBC3
# BCL7A = molecular target: BCL7A
# C11orf49 = molecular target: C11orf49
# C14orf181 = molecular target: C14orf181
# C15orf39 = molecular target: C15orf39
# C15orf42 = molecular target: C15orf42
# C15orf54 = molecular target: C15orf54
sequence,measurement,setting,value
TTGATTGCTAAGCATATAGATA,sensor-assay potency score (higher = more potent),ANGPTL1,-1.25
TTGCAGAACATCTATCTCCCGC,sensor-assay potency score (higher = more potent),ANGPTL1,0.289
TAAATTGTTAAGTATCTTGAAC,sensor-assay potency score (higher = more potent),ANGPTL1,-0.687
TAATGTTTGTTGTCTTTCCAGT,sensor-assay potency score (higher = more potent),ANGPTL3,-0.418
TATAGAGTTGAGTAACACGAGA,sensor-assay potency score (higher = more potent),ANGPTL1,-1.16
TTCTTTTATTTGACTATGCTGT,sensor-assay potency score (higher = more potent),ANGPTL3,-0.537
AAGACTTGCTTATTCTTAGGTT,sensor-assay potency score (higher = more potent),ANG,0.22
TCGTCTAACATAGCAAATCTTG,sensor-assay potency score (higher = more potent),ANGPTL3,-1.34
TTTGATTCTGATCTGCACTGAA,sensor-assay potency score (higher = more potent),ANAPC5,0.516
TTCACAAGCAACAACAACGTTT,sensor-assay potency score (higher = more potent),ANG,-0.418
TTATAGAGTATAACCTTCCATT,sensor-assay potency score (higher = more potent),ANGPTL3,-0.924
TTTAATGGTACTTGCATCTTGC,sensor-assay potency score (higher = more potent),ANGPTL1,0.613
TTGGACTCCGCGTCAGTCCAGG,sensor-assay potency score (higher = more potent),ANKRD53,-1.11
TCTTTCTCCACTTACCAACTGC,sensor-assay potency score (higher = more potent),ANKRD23,-0.293
TTGACCTTGATACTCAATCAGG,sensor-assay potency score (higher = more potent),ANKRD53,-0.673
TAGAGCAGCAGTAGCTTCATGG,sensor-assay potency score (higher = more potent),ANKRD23,-0.653
TAAATTTTTTCTTCACAGCATA,sensor-assay potency score (higher = more potent),ANKRD22,-1.16
TTCATGGCTTTGTAGCTGCCGT,sensor-assay potency score (higher = more potent),ANKRD23,-0.986
TTCCTTAACAGAGTATTGGGTA,sensor-assay potency score (higher = more potent),ANKRD40,0.698
TTGTCCTTCCTTAACAGAGTAT,sensor-assay potency score (higher = more potent),ANKRD40,-0.746
TGTCTCAGTCGCTTTTTCCGTC,sensor-assay potency score (higher = more potent),ANKRD23,-0.0673
TAGTAGAGAAATGTCCTGCCAT,sensor-assay potency score (higher = more potent),ANKRD53,-0.32
TTTTGAGGTTGACATTAGCATT,sensor-assay potency score (higher = more potent),ANKRD22,-1.7
TCGAGCAACATCCTTGTCCTTC,sensor-assay potency score (higher = more potent),ANKRD40,-0.697
TTTCTGAGTGCCAGCTTCCGGA,sensor-assay potency score (higher = more potent),ANKRD53,-1.18
TTGATCTGGATTAACACCCAGC,sensor-assay potency score (higher = more potent),ANKRD40,-0.194
TATCATCAGAACCAGTTCCAGC,sensor-assay potency score (higher = more potent),ANKRD40,-0.968
TCTTTGAACCAAGTTTTCCAAG,sensor-assay potency score (higher = more potent),ANKRD23,-1.3
TTGCTTGGTATTGGAGACCAGA,sensor-assay potency score (higher = more potent),ANKRD53,-0.812
TAGCATTCGTACAAGAGCCTCA,sensor-assay potency score (higher = more potent),ANKRD22,0.13
ATTATTTTCACTTATCATCAGA,sensor-assay potency score (higher = more potent),ANKRD40,-0.625
TAATTTGAAACGTACAGACGGT,sensor-assay potency score (higher = more potent),ANKRD23,0.00484
TTTTCCACATAGTAACAACAGC,sensor-assay potency score (higher = more potent),ANKRD23,-1.09
TTGTCTTTGATACCATGAGGAA,sensor-assay potency score (higher = more potent),ANKRD22,-1.48
TCTGATAGCAGCTTCTCTGAGA,sensor-assay potency score (higher = more potent),ANKRD53,-0.337
TGATCTTCTCCACTTGATCTGG,sensor-assay potency score (higher = more potent),ANKRD40,-0.74
TTCATCGAATGTGTCACGCAGG,sensor-assay potency score (higher = more potent),ANKRD53,-0.608
TAACAGGTAAGAGACCACCTGA,sensor-assay potency score (higher = more potent),ANKRD40,-0.364
TTATCCAGATTAAATCTGGTAC,sensor-assay potency score (higher = more potent),ANKRD23,-0.803
TGATAGTAGAGAAATGTCCTGC,sensor-assay potency score (higher = more potent),ANKRD53,0.127
TTGGAGTCGAGCAACATCCTTG,sensor-assay potency score (higher = more potent),ANKRD40,-0.239
TTAAGATTCACTTTCTGGCGTT,sensor-assay potency score (higher = more potent),ANKRD23,-0.127
TTCTCCACTTACCAACTGCTGA,sensor-assay potency score (higher = more potent),ANKRD23,-0.872
ATCTGTAGCATTAACTTCGACG,sensor-assay potency score (higher = more potent),ANKRD22,-1.27
TTCCAATTTCAGCTTCTCCCGG,sensor-assay potency score (higher = more potent),ANKRD23,-0.86
TAACTTTCTGATCTTCTCCACT,sensor-assay potency score (higher = more potent),ANKRD40,-1.02
TTATTGTGGGGTCTGCACGGGC,sensor-assay potency score (higher = more potent),ANKRD22,-0.753
TACAAGAGCCTCATTCTGCTTT,sensor-assay potency score (higher = more potent),ANKRD22,-0.0713
TTTTGTGGTAAGAATTTCTTTG,sensor-assay potency score (higher = more potent),ANKRD40,-0.767
TTCACTTATCATCAGAACCAGT,sensor-assay potency score (higher = more potent),ANKRD40,-0.41
AAATCTTTCAAGTTTCTTCTTC,sensor-assay potency score (higher = more potent),ANKRD23,0.216
TACATTCGGAACAATAAGCTGC,sensor-assay potency score (higher = more potent),AP3B1,0.383
TTAAATTCATCGTAGGTCATGA,sensor-assay potency score (higher = more potent),APOBEC3A,0.00462
TTGATCGGGAGCATACTGCTTT,sensor-assay potency score (higher = more potent),APOBEC3A,0.642
TTATTCTGAGACATTGACCTTC,sensor-assay potency score (higher = more potent),ARHGAP30,0.266
TTTGCTACTCCTGACTTCCACT,sensor-assay potency score (higher = more potent),ARPC4,-1.07
TTCTTCATGTTGATAGGTCTGT,sensor-assay potency score (higher = more potent),ASCC1,1.07
TAGAAGTTCTCAAACAACTTTA,sensor-assay potency score (higher = more potent),ASCC1,-0.0661
TTTTTCATCAGCTTCATCCATT,sensor-assay potency score (higher = more potent),ASB15,-0.484
TTGACTGACAGCTTCATCTCAC,sensor-assay potency score (higher = more potent),ARPC4,0.494
TTTCACACTATTCCACTCTTTC,sensor-assay potency score (higher = more potent),ASCC1,-0.561
AATTACACCATTTCGATGCTGG,sensor-assay potency score (higher = more potent),ASCC1,0.516
TGTAACAGGAGCTCTTTGCTAC,sensor-assay potency score (higher = more potent),ARPC4,-0.241
TTCACTGTAAACCAATGTCTAC,sensor-assay potency score (higher = more potent),ASCL1,-1.2
TTACACAAGATGTCCATCCTGG,sensor-assay potency score (higher = more potent),ASB15,0.839
TCCATTTCTATTTTCTTCCTAG,sensor-assay potency score (higher = more potent),ASCC1,-0.685
TCAACTAATTCTTGTAGCCTGT,sensor-assay potency score (higher = more potent),ASCC1,-0.154
AATACATTAACAACATTTCTAT,sensor-assay potency score (higher = more potent),ASCL1,-0.252
TAGCATCTCACATGTCTGCTGG,sensor-assay potency score (higher = more potent),ASCC1,0.184
TTCATCTCACTGATCTCCTTGT,sensor-assay potency score (higher = more potent),ARPC4,0.358
TTAGCTGAATATCATAACTTGT,sensor-assay potency score (higher = more potent),ASB15,-0.69
TTTGAGTTTGGACAGTAGCTGC,sensor-assay potency score (higher = more potent),ASCL1,-0.582
TCTTGGACTGGATTCTTCCTGT,sensor-assay potency score (higher = more potent),ASCC1,0.362
TGTCGTTCCACAACCTGGGAGG,sensor-assay potency score (higher = more potent),ARPC4,-0.878
TATGTATCTTTGAATAGCTGGT,sensor-assay potency score (higher = more potent),ASB15,-0.171
TGTTTGTACATCTGCTCTGTGT,sensor-assay potency score (higher = more potent),ARPC4,-0.895
TTCACAGCAATGCTGACCCGGA,sensor-assay potency score (higher = more potent),ARPC4,-0.48
TTTCACAGCAATGCTGACCCGG,sensor-assay potency score (higher = more potent),ARPC4,-0.244
TCCACCTTACTCATCTTCTTGT,sensor-assay potency score (higher = more potent),ASCL1,-0.496
TGTATCTTTGAATAGCTGGTGG,sensor-assay potency score (higher = more potent),ASB15,-0.176
TTGCGCTCGCGCTCGTTGCGGC,sensor-assay potency score (higher = more potent),ASCL1,-0.896
TTTTCCTTCTCATTCCTGCTGA,sensor-assay potency score (higher = more potent),ARPC4,0.452
TATGCTTATAGAGCAAGCTGGG,sensor-assay potency score (higher = more potent),ASCC1,-1
AAATCTTCTCGATCTCATCAGC,sensor-assay potency score (higher = more potent),ARPC4,-0.856
TTTCACAGCAATCAGAAGGGGG,sensor-assay potency score (higher = more potent),ASB15,-0.119
TAGACCGGAATCCTTGTGGGGT,sensor-assay potency score (higher = more potent),ASCC1,-0.676
TTGGACTGGATTCTTCCTGTAA,sensor-assay potency score (higher = more potent),ASCC1,-0.381
TCTCTTTCCAACTATATGCTTA,sensor-assay potency score (higher = more potent),ASCC1,-0.403
TAAGTTTGTAATAAAACAGTAA,sensor-assay potency score (higher = more potent),ASCL1,-0.00305
TGTGTTTGTACATCTGCTCTGT,sensor-assay potency score (higher = more potent),ARPC4,0.568
TAATACATTAACAACATTTCTA,sensor-assay potency score (higher = more potent),ASCL1,0.433
TTTATTACACAAGATGTCCATC,sensor-assay potency score (higher = more potent),ASB15,-0.601
TATCTTTGAATAGCTGGTGGTA,sensor-assay potency score (higher = more potent),ASB15,-0.545
TTTATATTTTACATACTCCTGG,sensor-assay potency score (higher = more potent),ASB15,-0.0391
TTTGCAGCGCATCAGTTCGGGC,sensor-assay potency score (higher = more potent),ASCL1,-1.5
TTGTGTTTGTACATCTGCTCTG,sensor-assay potency score (higher = more potent),ARPC4,0.407
TCTTTCAGGAACCTTAGCTTGG,sensor-assay potency score (higher = more potent),ASPRV1,-0.57
TCATTGATGACTTCAAAGCTGT,sensor-assay potency score (higher = more potent),ASPRV1,-0.318
TTTGAGATTAGAGACTTCCCAC,sensor-assay potency score (higher = more potent),ATP10B,0.383
TAGTTAAACAGAAACATGTTGA,sensor-assay potency score (higher = more potent),ATP6V0A4,-0.563
TAGGTGGAGGCAAACATGCTGA,sensor-assay potency score (higher = more potent),AVPR1B,-0.677
TGCTCCTCTTGTCTCCGCCGCT,sensor-assay potency score (higher = more potent),BBC3,-1.11
TGCGTTGAGGTCGTCCGCCATC,sensor-assay potency score (higher = more potent),BBC3,-1.7
TAACACACAACTCAAAGGGAGT,sensor-assay potency score (higher = more potent),BCL7A,-1.29
ATTCTGACCACTGCGATCCTGC,sensor-assay potency score (higher = more potent),BCL7A,-0.637
TTAGCTATTAGACACAAAGGGG,sensor-assay potency score (higher = more potent),C11orf49,-0.469
TTCTGAGTGAGCTCCAGCGGGA,sensor-assay potency score (higher = more potent),C11orf49,-1.01
TTCGGAGTGAAGGAGGCGCTGC,sensor-assay potency score (higher = more potent),C14orf181,-1.09
TTCGGTTTTGTGCAAGGGGGAA,sensor-assay potency score (higher = more potent),C14orf181,-0.823
TTCGCCTGGAGCGCGTCCCTTC,sensor-assay potency score (higher = more potent),C14orf181,-1.3
TTTGTCCTGACCTTCACTGGTG,sensor-assay potency score (higher = more potent),C15orf39,-0.221
TAACCCTTCGCTGACCCGGCGT,sensor-assay potency score (higher = more potent),C14orf181,-0.821
TTAGCTTGGAGGTGGTGGTGGG,sensor-assay potency score (higher = more potent),C14orf181,-0.365
TTGATTTACAAGACAATAGGAG,sensor-assay potency score (higher = more potent),C15orf42,0.136
TTGTCCTGACCTTCACTGGTGG,sensor-assay potency score (higher = more potent),C15orf39,-0.545
AGGTATTTTAGCTTGGAGGTGG,sensor-assay potency score (higher = more potent),C14orf181,-1.31
TTCAGCATGCGTGAGGTGCAGC,sensor-assay potency score (higher = more potent),C15orf39,-0.396
TGGAGCTTCTCTTTCCTGCAGC,sensor-assay potency score (higher = more potent),C15orf39,-0.965
TATACTTATTCTCACATCCTTT,sensor-assay potency score (higher = more potent),C15orf54,-0.462
TTGGTCTGACTTATCTTGCTGG,sensor-assay potency score (higher = more potent),C15orf42,-0.193

# Reference: the OligoGym collection
